HCV inh – inhibitors of hepatitis C virus infection; actives 3.4% (n = 340,000); Potency, µM (titrated, usually from 41.8 µM), without a hit: at the top dose activity change, negative = inhibition, usual class: inhibitors; Huh7.5.1 HCVcc-Cre infection, luciferase reporter, 44 h; AID 651820; further: potency means the concentration at half of the fitted maximal effect; on the % scale 0 is the no-effect control and ±100 the full control effect
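Cells seeded at 1,000/well and cultured 4 h, then compounds added followed by HCVcc-Cre virus (~0.5 moi). After 44 h further culture, luciferase substrate was added, plates held 15 min at room temperature, and luminescence read for 15 sec.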
Pf growth 48h – inhibits P. falciparum growth in the first generation, 48 h; P. falciparum luciferase growth in erythrocytes, 48 h; Potency, µM (titrated, usually from 28.7 µM), for the others: at the top dose activity change, negative = inhibition, usual class: inhibitors; actives 5.9% (n = 310,000); further: potency means the concentration at half of the fitted maximal effect; on the % scale 0 is the no-effect control and ±100 the full control effect
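Luciferase-expressing P. falciparum in infected erythrocytes (2% hematocrit, 0.1% parasitemia final) in RPMI 1640/0.5% Albumax were exposed to compound for 48 hours at 37 C, 5% CO2; growth read as luminescence.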
Cycloheximide cs – affects cycloheximide protein synthesis inhibition readout, counter-screen; cell reporter, cycloheximide protein synthesis inhibition counterscreen; actives 12% (n = 300,000); max response, %; in the data active means max response mostly above about 13%, no sharp cut-off; inactive means mostly below about 14%; further: read at 38.3 µM for the half of the compounds with a filed dose; 0% is about no effect
Pf growth 96h – inhibits malaria parasite growth, 96 h. P. falciparum luciferase reporter growth, 96 h. Potency, µM (top dose mostly 28.7 µM), without a hit: at the highest dose activity change, negative = inhibition, hits mostly inhibitors. actives 6.9% (n = 320,000). AID 504834; further: potency means the concentration at half of the fitted maximal effect; on the % scale 0 is the no-effect control and ±100 the full control effect
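Parasite growth measured via integrated firefly luciferase reporter in P. falciparum. Infected erythrocytes at 2% hematocrit, 0.05% parasitemia final were treated 96 hours at 37 C under 5% CO2, and luminescence was read.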
AMA1-RON2 inh – inhibitors of Plasmodium falciparum AMA1-RON2 interaction | AlphaScreen AMA1-biotinylated RON2 peptide binding | Potency, µM (series often up to 58.2 µM), for inactives: top-dose activity change, negative = inhibition, hits mostly inhibitors | actives 0.2% (n = 360,000) | AID 720542;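 further: potency means the concentration at half of the fitted maximal effect; 0% = vehicle wells and -100% = peptide control; nearly all actives have a fitted effect of over 45% in size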
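AMA1 (3D7) with his tag at 25 nM final met compounds first, then biotinylated RON2 peptide at 25 nM; detection used donor plus acceptor beads, 10 µg/mL apiece, read by AlphaScreen after 30 min at room temperature.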
Shiga inhibitor – blocks Shiga toxin action in Vero cells; Vero cells, Shiga toxin protein synthesis inhibition reporter; inhibition, % at 38.7 µM; actives 9.2% (n = 290,000); in the data active means inhibition mostly above about 28%, no sharp cut-off; inactive means mostly below about 43%; further: 0% is about no effect
* hit, by the source's call; [ ] = remark or other dose. Sampled rows, rich in hits. Any-hit rate of the full collection: about 21%. Unless noted, the call rests on the fitted dose curve; in most records, active means well fitted curve in the direction sought with a large enough effect; inconclusive means small, poorly fitted or top-dose-only effect, or another doubt; inactive means no such curve, though single readings can be large; an effect the other way counts as inactive or inconclusive.

`COC(=O)c1ccc(NC(=O)c2ccc3nsnc3c2)cc1` gave HCV inh inconclusive, Pf growth 48h 29%, Cycloheximide cs 1, Pf growth 96h 1%, AMA1-RON2 inh -13% and Shiga inhibitor 25.
For Cn1c(O)c(C2=NNC(c3ccc(Cl)cc3)C2)c(=O)n(C)c1=O (stereo not drawn) the results were HCV inh 6%, Pf growth 48h 13µM*, Cycloheximide cs 0, Pf growth 96h inconclusive, AMA1-RON2 inh 84% and Shiga inhibitor -4.
Screening COc1ccccc1C(=O)Nc1cccc(C(=O)c2ccccc2)c1 returned HCV inh 2%, Pf growth 48h -11%, Cycloheximide cs 13*, Pf growth 96h 44%, AMA1-RON2 inh 6% and Shiga inhibitor 20.
Screening Cc1ccc2nc(NC(=O)C3CCN(S(=O)(=O)c4cc([N+](=O)[O-])ccc4Cl)CC3)sc2c1 returned HCV inh 6.3µM*, Pf growth 48h -1%, Cycloheximide cs 13*, Pf growth 96h inconclusive, AMA1-RON2 inh -9% and Shiga inhibitor active.
N=c1c(C(=O)NC2CCCCC2)cc2c(=O)n3ccccc3nc2n1Cc1ccc(F)cc1 was read as HCV inh -26%, Pf growth 48h 2.1µM*, Cycloheximide cs -5, Pf growth 96h inconclusive, AMA1-RON2 inh -2% and Shiga inhibitor 3.
`CC(C)(C)OC(=O)N1CCC[C@H]1C(=O)Nc1ccc(S(=O)(=O)C(F)F)cc1` gave HCV inh inconclusive, Pf growth 48h -8%, Cycloheximide cs -1, Pf growth 96h -3%, AMA1-RON2 inh 9% and Shiga inhibitor -23.
For O=C(NCCOc1ccc(Cl)cc1)c1ccc2c(c1)OCCO2 the results were HCV inh -26%, Pf growth 48h 251%, Pf growth 96h 172% and AMA1-RON2 inh 5%.
For CC1CCCCN1CCNC(=O)c1ccc2c(c1)N(Cc1ccccc1)C(=O)c1ccccc1S2(=O)=O (stereo not drawn) the results were HCV inh inconclusive, Pf growth 48h 5.2µM*, Cycloheximide cs -4, Pf growth 96h inconclusive, AMA1-RON2 inh 10% and Shiga inhibitor -9.
For Cc1nnc(N2C(=O)C(=O)/C(=C(/O)c3ccc4c(c3)CC(C)O4)C2c2ccccc2F)s1 (stereo not drawn) the results were HCV inh 8%, Pf growth 48h 22%, Cycloheximide cs 14*, Pf growth 96h 15%, AMA1-RON2 inh 26% and Shiga inhibitor 18.
CCC/C(=N/NC(=O)c1cccc(Cl)c1)c1ccccc1 was read as HCV inh -3%, Pf growth 48h 24%, Cycloheximide cs 59*, Pf growth 96h -26%, AMA1-RON2 inh 57% and Shiga inhibitor 80*.
For CN(C)C(=S)SCCn1c(N)nc(N(C)C)nc1=O the results were HCV inh 1%, Pf growth 48h -12%, Cycloheximide cs 1, Pf growth 96h -4%, AMA1-RON2 inh 4% and Shiga inhibitor 8.
For Cc1ccccc1NC(=O)CN1C(=O)N/C(=C\c2ccccc2OCc2ccc(C(=O)O)cc2)C1=O the results were HCV inh 13%, Pf growth 48h 20%, Cycloheximide cs -1, Pf growth 96h 20%, AMA1-RON2 inh -28% and Shiga inhibitor -8.
`COC(=O)c1ccccc1NC(=O)Nc1cccc(C)n1` gave HCV inh 7%, Pf growth 48h 43%, Cycloheximide cs -1, Pf growth 96h inconclusive, AMA1-RON2 inh 11% and Shiga inhibitor -8.
Screening O=C(CSc1nnc(-c2ccncc2)n1Cc1ccco1)Nc1nc(-c2ccccc2)cs1 returned HCV inh 10µM*, Cycloheximide cs -4, Pf growth 96h 24%, AMA1-RON2 inh 13% and Shiga inhibitor 3.
COc1ccc(CN2CCN(C(c3ccc(F)cc3)c3ccc(F)cc3)CC2)c(OC)c1OC was read as HCV inh 1µM*, Pf growth 48h 9.5µM*, Pf growth 96h 6.7µM* and AMA1-RON2 inh inconclusive.
CC(CN(C)Cc1ccccc1)OC(=O)c1ccc2c(c1)OCCO2 (stereo not drawn) was read as HCV inh inconclusive, Pf growth 48h 26%, Cycloheximide cs 31*, Pf growth 96h -2%, AMA1-RON2 inh 9% and Shiga inhibitor 15.
For COc1ccc(C)cc1S(=O)(=O)n1cnc2ccccc21 the results were HCV inh -2%, Pf growth 48h 16%, Cycloheximide cs -2, Pf growth 96h 6%, AMA1-RON2 inh 10% and Shiga inhibitor -6.
`Cc1cccc(Nc2nnc(SCC(=O)Nc3cccc(S(=O)(=O)N4CCCCC4)c3)s2)c1` gave HCV inh 13µM*, Pf growth 48h 29%, Cycloheximide cs 29*, Pf growth 96h -16%, AMA1-RON2 inh -11%[11.6 µM] and Shiga inhibitor 78*.
CCN(CC)c1ccc(NC(=O)CN2CCN(CC(=O)Nc3ccccc3F)CC2)cc1 was read as HCV inh 12%, Pf growth 48h 12µM*, Cycloheximide cs -2, Pf growth 96h 28%, AMA1-RON2 inh -12% and Shiga inhibitor -5.
`Cc1nccn1CCCNC(=O)CC1C(=O)NCCN1Cc1ccc(F)cc1Cl` (stereo not drawn) gave HCV inh -22%, Pf growth 48h 6%, Cycloheximide cs -7, Pf growth 96h inconclusive, AMA1-RON2 inh 8% and Shiga inhibitor -7.
C[C@@H]1CN([C@H](C)CO)C(=O)CCCn2nncc2CO[C@H]1CN(C)Cc1cccc2c1OCCCO2 was read as AMA1-RON2 inh 9%.
For Cc1cc(-c2ccc(Cl)cc2Cl)c(C#N)c(=O)[nH]1 the results were HCV inh -11%, Pf growth 48h 25%, Cycloheximide cs 21*, Pf growth 96h 8%, AMA1-RON2 inh 8% and Shiga inhibitor 44*.
`N=C(N)SCc1cn2ccccc2n1` gave HCV inh -9%, Pf growth 48h 6%, Cycloheximide cs 12, Pf growth 96h 19%, AMA1-RON2 inh 0% and Shiga inhibitor -2.
`Cc1ccc2ccccc2c1C(O)c1ncc(-c2ccc(F)cc2)[nH]1` (stereo not drawn) gave AMA1-RON2 inh 17%.
For NC(=S)Cc1nc(-c2ccc(Cl)cc2)cs1 the results were HCV inh 11µM*, Pf growth 48h 30%, Cycloheximide cs 29, Pf growth 96h inconclusive, AMA1-RON2 inh 70% and Shiga inhibitor 80*.
CCOC(=O)CSC1=Nc2ccccc2C2=NC(CC(=O)NCc3ccc4c(c3)OCO4)C(=O)N12 (stereo not drawn) was read as HCV inh 3%, Pf growth 48h 4.1µM*, Cycloheximide cs 11, Pf growth 96h 31%, AMA1-RON2 inh inconclusive and Shiga inhibitor -2.
CCc1nc2ccc(C(=O)N(CC)CCN(C)C)cn2c1N(C)Cc1nccs1 was read as AMA1-RON2 inh 8%.
COc1cscc1C(N)=O was read as HCV inh 17%, Pf growth 48h -23%, Cycloheximide cs -3, Pf growth 96h inconclusive, AMA1-RON2 inh -3% and Shiga inhibitor -12.
COc1ccc(OC)c(-c2nc(C(=O)NCC3CCCO3)cc3c2[nH]c2ccccc23)c1 (stereo not drawn) was read as HCV inh 10µM*, Pf growth 48h inconclusive, Cycloheximide cs -3, Pf growth 96h inconclusive, AMA1-RON2 inh 43% and Shiga inhibitor 10.
